Where “and” joins values, the source holds several entries; their conditions need not be identical. Equal values may be shown once. A structure can be active in one record and inactive in another. Calls of active or inactive are those of the source. Cut-off read from the data, not from the text of the source: active = parasite load remaining mostly below about 12% (no sharp cut-off); inactive = mostly above about 10%. Peptide text beside a SMILES is read from it.

This experiment can be described thus: liver-stage malaria parasite growth inhibition, primary screen, cell-based, HepG2, luciferase luminescence, HepG2 viability (AID 624349).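 Note: 100% = mean of DMSO negative control wells on the same plate.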 The note with it: P. berghei liver stage in HepG2, luciferase luminescence, concentration not given here; parasite load remaining: stronger effect = lower value; viability: measured here: HepG2 viability without parasites.
For orientation: viability means a read-out of living cells in per cent, often relative to untreated cells. Consider `CCCC(C(=O)OCCN(CC)CC)(c1ccccc1)c1ccccc1`, for which the parasite load remaining was -0.02% (active) and 10.3% (inactive) and 0.005% (inactive); the viability was 85.1% and 64.2% and 90.3%.

In the case of `O=C(Nc1ccc([N+](=O)[O-])cc1Cl)c1cc(Cl)ccc1O`, the parasite load remaining was -1.67% (inactive) and -1.04% (inactive) and -2.1% (inactive); the viability was 26.1% and 53.7% and 67.1%.

Take `C=CC(N)CCC(=O)O` (stereo unspecified): the parasite load remaining is 117% (inactive) and 83.3% (inactive) and 20.7% (inactive); the viability was 112% and 77.9% and 99.3%.

Regarding `CC1(C)O[C@@H]2C[C@H]3[C@@H]4CCC5=CC(=O)CC[C@]5(C)[C@@]4(F)[C@@H](O)C[C@]3(C)[C@]2(C(=O)CCl)O1`, the parasite load remaining was 116% (inactive) and the viability worked out at 97.4%.

On to `CNC1(C)C2CCC(C2)C1(C)C` (stereo unspecified), for which the parasite load remaining was 95.9% (inactive) and 84% (inactive); the viability was 76% and 101%.

Consider `NCCS`, for which the parasite load remaining is 22.7% (inactive) and 38.2% (inactive); the viability is 94.3% and 106%.

With `OC[C@H]1O[C@@H](O[C@@H]2[C@@H](CO)O[C@](O)(CO)[C@H]2O)[C@H](O)[C@@H](O)[C@H]1O`, the parasite load remaining is 106% (inactive) and 22.7% (inactive); the viability is 76.4% and 96.6%.

Take `Nc1c2c(nc3ccccc13)CCCC2O` (stereo unspecified): the parasite load remaining is 125% (inactive) and 39.9% (inactive); the viability is 110% and 112%.

Take `CSc1ccc2c(c1)C(N1CCN(C)CC1)Cc1ccccc1S2` (stereo unspecified): the parasite load remaining was 74.1% (inactive) and 71.4% (inactive) and 63.7% (inactive); the viability was 72.2% and 69.9% and 104%.

`Cc1ccc(C(=O)Nc2ccc(S(=O)(=O)O)c3cc(S(=O)(=O)O)cc(S(=O)(=O)O)c23)cc1NC(=O)c1cccc(NC(=O)Nc2cccc(C(=O)Nc3cc(C(=O)Nc4ccc(S(=O)(=O)O)c5cc(S(=O)(=O)O)cc(S(=O)(=O)O)c45)ccc3C)c2)c1`: the parasite load remaining is 42.8% (inactive) and 57% (inactive); the viability is 89.5% and 106%.

`C[N+]1(CCCCC[N+]2(C)CCCC2)CCCC1`: the parasite load remaining is 24.8% (inactive) and 111% (inactive) and 94.9% (inactive); the viability is 48.6% and 96% and 89.3%.

Regarding `CCCCCN(CCCCC)C(=O)C(CCC(=O)O)NC(=O)c1ccc(Cl)c(Cl)c1` (stereo unspecified), the parasite load remaining was 72.3% (inactive) and 35.5% (inactive); the viability was 92.1% and 74.5%.

In the case of `NC(=O)NO`, the parasite load remaining is 113% (inactive) and 59.4% (inactive); the viability is 74.6% and 101%.

Regarding `CCOC(=O)C(C)(C)Oc1ccc(Cl)cc1`, the parasite load remaining was 56.5% (inactive) and 51.6% (inactive); the viability is 100% and 144%.

For the compound `CC(=O)OC(C)C[N+](C)(C)C` (stereo unspecified), the parasite load remaining was 94% (inactive) and 73.8% (inactive) and 58% (inactive); the viability was 94.5% and 73.8% and 92.8%.

As for `NNc1nncc2ccccc12`, the parasite load remaining is 83.7% (inactive) and 102% (inactive) and 72.4% (inactive); the viability was 72.8% and 96.1% and 95%.

With `CCOC(=O)NNc1nncc2ccccc12`, the parasite load remaining was 44.2% (inactive) and 101% (inactive) and 89.6% (inactive); the viability was 43.6% and 65.7% and 90.2%.

With `COC(=O)[C@H](Cc1ccccc1)NC(=O)[C@@H](N)CC(=O)O` (H-Asp-Phe-OMe), the parasite load remaining was 156% (inactive) and 74.6% (inactive); the viability is 84.2% and 212%.

Take `COc1ccnc(CS(=O)c2nc3ccc(OC(F)F)cc3[nH]2)c1OC` (stereo unspecified): the parasite load remaining was 154% (inactive) and 46.8% (inactive) and 36.5% (inactive); the viability is 91.7% and 94.9% and 116%.

Regarding `COC(=O)[C@@H]1[C@H]2C[C@H]3c4[nH]c5ccccc5c4CCN3C[C@@H]2CC[C@@H]1O`, the parasite load remaining is 80.6% (inactive) and 73.2% (inactive) and 41.3% (inactive); the viability is 101% and 81.3% and 96.5%.

`CC(=O)Oc1ccccc1C(=O)O`: the parasite load remaining is 80.4% (inactive) and 75.4% (inactive) and 33.3% (inactive); the viability is 71.3% and 95.3% and 127%.

As to `Cn1cnc2c1c(=O)[nH]c(=O)n2C`, the parasite load remaining is 101% (inactive) and 137% (inactive) and 62.6% (inactive); the viability was 101% and 74.3% and 103%.

With `O=C(COc1ccc(Cl)cc1)N1CCN(Cc2ccc3c(c2)OCO3)CC1`, the parasite load remaining was 33.6% (inactive) and 155% (inactive) and 109% (inactive); the viability was 49.1% and 91.8% and 89.5%.

As to `C[n+]1cc2c3c(ccc2c2ccc4cc5c(cc4c21)OCO5)OCO3`, the parasite load remaining is -0.155% (inactive) and -0.085% (inactive); the viability is 0.535% and 0%.

As to `CN(C)[C@@H]1C(=O)C(C(N)=O)=C(O)[C@@]2(O)C(=O)C3=C(O)c4c(O)ccc(Cl)c4[C@@H](O)[C@H]3C[C@@H]12`, the parasite load remaining was 68.4% (inactive) and 96.7% (inactive) and 81.2% (inactive); the viability is 95.5% and 71.1% and 88.6%.

With `Cc1cc(N)c2ccccc2[n+]1CCCCCCCCCC[n+]1c(C)cc(N)c2ccccc21`, the parasite load remaining is 4.91% (inactive) and -3.56% (inactive) and 27.5% (inactive); the viability is 97.2% and 73.1% and 69.2%.

For `C=Cc1c(C)c2cc3[nH]c(cc4nc(cc5nc(cc1[nH]2)C(C)=C5CCC(=O)O)C(CCC(=O)O)=C4C)c(C)c3C=C`, the parasite load remaining is 108% (inactive) and the viability was 65.3%.

Consider `CCN(CC)C(C)CN1c2ccccc2Sc2ccccc21` (stereo unspecified), for which the parasite load remaining is 77.1% (inactive) and 61.6% (inactive) and 39% (inactive); the viability is 89.3% and 65.2% and 91.5%.

On to `NCCCCCC(=O)O`, for which the parasite load remaining was 112% (inactive) and 74.1% (inactive) and 56.9% (inactive); the viability is 104% and 74.3% and 90.5%.

With `CCN(CC)CCNC(=O)c1ccc(NC(C)=O)cc1`, the parasite load remaining is 46.9% (inactive) and the viability came to 102%.

For `CCOC(=O)c1ccc(N)cc1`, the parasite load remaining was 108% (inactive) and 105% (inactive) and 49.4% (inactive); the viability was 103% and 76.4% and 98.1%.

For `CNC[C@H](O)c1cccc(O)c1`, the parasite load remaining was 64.7% (inactive) and 44.2% (inactive); the viability was 77.3% and 99.6%.

Take `O=c1c(O)c(-c2ccc(O)c(O)c2)oc2cc(O)cc(O)c12`: the parasite load remaining is 49.9% (inactive) and 67.9% (inactive); the viability was 108% and 73.7%.

For the compound `O=C(OCC(O)CO)c1ccccc1Nc1ccnc2cc(Cl)ccc12` (stereo unspecified), the parasite load remaining was 9.85% (inactive) and 91.3% (inactive) and 74.6% (inactive); the viability was 47.1% and 73.6% and 92%.

Consider `CC(=O)O[C@]1(C(C)=O)CC[C@H]2[C@@H]3C=C(Cl)C4=CC(=O)[C@@H]5C[C@@H]5[C@]4(C)[C@H]3CC[C@@]21C`, for which the parasite load remaining is 8.85% (inactive) and the viability came to 69%.

On to `C[C@H]1O[C@@H](n2cc(F)c(=O)[nH]c2=O)[C@H](O)[C@@H]1O`, for which the parasite load remaining is 43.4% (inactive) and the viability is 83%.

In the case of `CC1(C)NC(=O)N(c2ccc([N+](=O)[O-])c(C(F)(F)F)c2)C1=O`, the parasite load remaining is 54.2% (inactive) and 50.4% (inactive) and 7.05% (inactive); the viability was 92.2% and 99% and 125%.

On to `C[N+](C)(C)CCCCCC[N+](C)(C)C`, for which the parasite load remaining is 28% (inactive) and 143% (inactive) and 127% (inactive); the viability was 48% and 87.6% and 90.7%.
